Assay [1] concerns the target Glucocorticoid receptor (Homo sapiens) (UniProt P04150). Briefly: qHTS assay to identify small molecule antagonists of the glucocorticoid receptor (GR) signaling pathway (AID 720692; active means well fitted inhibition curve with a large enough effect in the signal ratio in the repeat runs, not every such curve was filed as active; the % refers to the signal ratio; further: potency means the concentration at half of the fitted maximal effect). In a few lines: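 GR-bla HeLa cells (beta-lactamase reporter under glucocorticoid response element) were pre-plated 4 h at 37 C, treated with compounds plus 5 nM dexamethasone (final) for 18 h, then read by LiveBLAzer B/G FRET fluorescence after 2 h.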

Assay [2] is described as follows: qHTS assay for identifying genotoxic compounds that show differential cytotoxicity against isogenic chicken DT40 cell lines with known DNA damage response pathways - Rad54/Ku70 mutant cell line (AID 743015). Further: nearly all actives have a fitted effect of over 60% in size. Further: potency means the concentration at half of the fitted maximal effect.
Assay [3] addresses Androgen receptor (Homo sapiens) (UniProt P10275). The assay can be described thus: qHTS assay to identify small molecule antagonists of the androgen receptor (AR) signaling pathway (AID 743035; active means well fitted inhibition curve with a large enough effect in the signal ratio in the repeat runs, not every such curve was filed as active; the % refers to the signal ratio). An outline of the steps:
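HEK293 cells stably carrying a UAS-driven beta-lactamase reporter (AR-UAS-bla GripTite) were plated for 4 h at 37C, then given compound and the agonist R1881 and incubated 16 h. Reporter activity was read by LiveBLAzer B/G FRET fluorescence after 2 h at room temperature.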
Background: Quantitative high-throughput screening tests each substance at several concentrations.

The target is the same in assay [4]. Briefly: qHTS assay to identify small molecule agonists of the androgen receptor (AR) signaling pathway (AID 743036; active means well fitted activation curve with a large enough effect in the signal ratio in the repeat runs, with a control signal flat, not every such curve was filed as active; the % refers to the signal ratio; further: potency means the concentration at half of the fitted maximal effect). In a few lines:
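Fluorescence from a beta-lactamase FRET substrate served as read-out in AR-UAS-bla GripTite HEK293 cells. Cells were treated with DMSO-dissolved compounds for 16 h at 37C, then with LiveBLAzer B/G substrate for 2 h at room temperature.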

Assay [5] has the same target. Briefly: qHTS assay to identify small molecule agonists of the androgen receptor (AR) signaling pathway using the MDA cell line (AID 743040; further: nearly all actives have a fitted effect of over 20% in size; further: potency means the concentration at half of the fitted maximal effect). In a few lines: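 After a 5 h incubation at 37C and 0% CO2, MDA-kb2 reporter cells were dosed with compounds in DMSO and kept 16 h under the same conditions. Luciferase activity was then read as luminescence with ONE-Glo.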
For assay [6] the target is unchanged. The assay can be described thus: qHTS assay to identify small molecule antagonists of the androgen receptor (AR) signaling pathway using the MDA cell line (AID 743042; further: nearly all actives have a fitted effect of over 55% in size). An outline of the steps:
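Antagonist mode: compounds plus R1881 agonist added to MDA-kb2 AR-luc cells, incubated 16 h at 37C. Luciferase reporter luminescence quantified, with multiplexed CellTiter-Fluor readout for cell viability.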

Assay [7] can be described thus: qHTS assay for small molecule disruptors of the mitochondrial membrane potential (AID 720635). Further: potency means the concentration at half of the fitted maximal effect. An outline of the steps: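 Mitochondrial membrane potential tracked with Mito-MPS dye, red aggregates (ex 540/em 590 nm) against green monomers (ex 490/em 535 nm). Compound treatment 1 hr at 37C, dye 30 min in HepG2.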
The target in assay [8] is Estrogen receptor (Homo sapiens) (UniProt P03372). The assay can be described thus: qHTS assay to identify small molecule antagonists of the estrogen receptor alpha (ER-alpha) signaling pathway (AID 743069; active means well fitted curve in the direction sought with a large enough effect in the signal ratio in the repeat runs, not every such curve was filed as active; the % refers to the signal ratio). An outline of the steps:
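Compound effects are measured against 17beta-estradiol stimulation in HEK293 cells with a UAS-controlled beta-lactamase reporter for ER-alpha. Exposure lasts 18 hr at 37C; LiveBLAzer B/G FRET substrate follows for 2 hr at room temperature.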

This passage reports Potency results from PubChem BioAssay (Tox21).

The structures appear in SMILES notation. A number with no mark means an inactive call. Inconclusive results are not listed. The source made the active and inactive calls. Unless noted, the call rests on the fitted dose curve; in most records, active means well fitted curve in the direction sought with a large enough effect in the repeat runs; inconclusive means weak or mixed curves; inactive means no such curve, though single readings can be large; an effect the other way counts as inactive or inconclusive.

Chain of Estrogen receptor (Homo sapiens) (P03372 whole entry, looked up): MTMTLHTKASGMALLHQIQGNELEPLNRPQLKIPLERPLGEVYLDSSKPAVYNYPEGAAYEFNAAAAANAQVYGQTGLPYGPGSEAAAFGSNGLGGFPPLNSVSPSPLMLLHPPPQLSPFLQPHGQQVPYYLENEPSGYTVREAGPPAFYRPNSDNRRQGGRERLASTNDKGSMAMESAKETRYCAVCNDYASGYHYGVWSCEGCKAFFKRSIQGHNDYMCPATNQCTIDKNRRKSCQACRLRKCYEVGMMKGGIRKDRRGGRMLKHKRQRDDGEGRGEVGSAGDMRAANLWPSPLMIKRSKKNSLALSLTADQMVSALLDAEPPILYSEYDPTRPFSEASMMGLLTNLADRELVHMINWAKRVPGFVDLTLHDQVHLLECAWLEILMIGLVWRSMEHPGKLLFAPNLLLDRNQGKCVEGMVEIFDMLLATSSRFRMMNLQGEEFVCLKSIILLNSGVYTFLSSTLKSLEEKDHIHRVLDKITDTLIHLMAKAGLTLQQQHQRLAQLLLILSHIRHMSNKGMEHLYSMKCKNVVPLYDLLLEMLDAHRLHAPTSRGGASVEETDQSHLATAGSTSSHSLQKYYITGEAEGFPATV
Chain of Glucocorticoid receptor (Homo sapiens) (P04150 whole entry, looked up): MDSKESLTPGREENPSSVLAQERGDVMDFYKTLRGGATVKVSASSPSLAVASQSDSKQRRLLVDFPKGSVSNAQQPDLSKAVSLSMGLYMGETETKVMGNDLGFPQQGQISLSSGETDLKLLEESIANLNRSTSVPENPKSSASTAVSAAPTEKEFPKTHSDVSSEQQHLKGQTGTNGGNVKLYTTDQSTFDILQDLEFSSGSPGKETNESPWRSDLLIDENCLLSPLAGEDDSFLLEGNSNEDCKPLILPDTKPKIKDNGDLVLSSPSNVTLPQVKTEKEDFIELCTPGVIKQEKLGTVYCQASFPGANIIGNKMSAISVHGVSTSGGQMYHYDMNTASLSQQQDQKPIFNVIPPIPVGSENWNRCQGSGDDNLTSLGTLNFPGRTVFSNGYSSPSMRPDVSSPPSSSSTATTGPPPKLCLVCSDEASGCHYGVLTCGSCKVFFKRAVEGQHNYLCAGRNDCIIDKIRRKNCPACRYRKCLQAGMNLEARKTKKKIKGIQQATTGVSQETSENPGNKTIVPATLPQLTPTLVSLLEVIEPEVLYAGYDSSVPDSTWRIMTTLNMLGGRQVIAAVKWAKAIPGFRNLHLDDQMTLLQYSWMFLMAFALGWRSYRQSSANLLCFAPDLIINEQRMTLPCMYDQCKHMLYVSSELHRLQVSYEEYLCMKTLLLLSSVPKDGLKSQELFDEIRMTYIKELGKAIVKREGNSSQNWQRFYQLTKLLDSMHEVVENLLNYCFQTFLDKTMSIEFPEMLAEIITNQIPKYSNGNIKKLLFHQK
Chain of Androgen receptor (Homo sapiens) (P10275 whole entry, looked up): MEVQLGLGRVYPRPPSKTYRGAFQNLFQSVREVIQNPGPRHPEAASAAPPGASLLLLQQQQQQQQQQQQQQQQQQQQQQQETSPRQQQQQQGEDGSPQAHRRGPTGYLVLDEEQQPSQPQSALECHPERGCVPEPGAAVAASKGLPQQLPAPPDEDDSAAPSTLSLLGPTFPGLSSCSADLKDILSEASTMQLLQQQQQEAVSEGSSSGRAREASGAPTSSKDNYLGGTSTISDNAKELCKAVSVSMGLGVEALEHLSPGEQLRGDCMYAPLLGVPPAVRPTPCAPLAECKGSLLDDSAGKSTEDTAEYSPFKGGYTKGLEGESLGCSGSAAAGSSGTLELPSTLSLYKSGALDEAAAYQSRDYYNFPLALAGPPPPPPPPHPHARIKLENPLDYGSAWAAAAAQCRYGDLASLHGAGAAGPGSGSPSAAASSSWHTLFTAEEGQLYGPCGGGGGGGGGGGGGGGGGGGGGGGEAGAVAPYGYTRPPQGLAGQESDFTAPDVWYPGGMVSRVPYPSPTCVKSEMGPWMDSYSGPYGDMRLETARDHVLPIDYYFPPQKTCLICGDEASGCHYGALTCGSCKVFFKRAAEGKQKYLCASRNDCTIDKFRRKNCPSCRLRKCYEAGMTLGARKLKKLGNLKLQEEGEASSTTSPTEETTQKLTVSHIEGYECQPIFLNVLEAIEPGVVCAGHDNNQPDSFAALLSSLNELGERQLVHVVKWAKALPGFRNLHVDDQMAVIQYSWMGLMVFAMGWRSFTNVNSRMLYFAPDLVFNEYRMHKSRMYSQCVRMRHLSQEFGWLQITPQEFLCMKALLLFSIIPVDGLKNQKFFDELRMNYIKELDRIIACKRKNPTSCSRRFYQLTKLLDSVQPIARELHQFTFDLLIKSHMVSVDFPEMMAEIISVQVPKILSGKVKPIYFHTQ

Take `CC(C)CCC(=O)O[C@H]1CC[C@H]2[C@@H]3CCC4=CC(=O)CC[C@]4(C)[C@H]3CC[C@]12C`: the Potency in assay [1] is 6.01 µM (active); in assay [4], 0.0107 µM (active); in assay [5], 0.0042 µM (active). Besides, the Potency entry in assay [2], in assay [3] and in assay [6] was “inactive” in each case.
`CCCC(=O)OC(C(Cl)(Cl)Cl)P(=O)(OC)OC` (configuration not stated): the Potency result in assay [2], in assay [3], in assay [4] and in assay [6] was “inactive” each time. Besides, the Potency in assay [5] is 33.5 µM (active).
As to `CN(C)CCCCCCN(C)C` (tested in a mixture with another compound), the Potency entry in assay [1] is “inactive”.
As to `CCN(CC)C(=O)N[C@H]1C[C@@H]2c3cccc4[nH]cc(c34)C[C@H]2N(C)C1`, the Potency entry in assay [3], in assay [4], in assay [5] and in assay [6] was “inactive” each time.
In the case of `Oc1ccc2c3c1O[C@H]1[C@@H](O)CC[C@@]4(O)[C@@H](C2)N(CC2CCC2)CC[C@]314`, the Potency result in assay [1] and in assay [6] was “inactive” throughout.
For the compound `c1ccc2c(c1)Sc1ccccc1N2C[C@@H]1CN2CCC1CC2`, the Potency result in assay [7] and in assay [1] was “inactive” each time.
Turning to `O=C1OC2(c3cc(Br)c(O)cc3Oc3c2cc(Br)c(O)[c]3[Hg])c2ccccc21` (configuration not stated), the Potency entry in assay [1] was “inactive”. For the same compound, the Potency in assay [2] is 10.1 µM (active).
For the compound `CC(C)=CCN1CC[C@]2(C)c3cc(O)ccc3C[C@H]1[C@H]2C`, the Potency entry in assay [7] is “inactive”. In assay [2], the Potency was 27.3 µM (active).
As for `COc1cc([C@@H]2c3cc4c(cc3[C@@H](O)[C@H]3COC(=O)[C@H]23)OCO4)cc(OC)c1O`, the Potency in assay [7] was 2.11 µM (active); in assay [2] it was 0.266 µM (active). Besides, in assay [8], the Potency entry was “inactive”.
For the compound `C#CCN1CC(=O)N(COC(=O)C2C(C=C(C)C)C2(C)C)C1=O` (configuration not stated), the Potency result in assay [1], in assay [2] and in assay [8] was “inactive” throughout.
`C=C[C@H]1CN2CC[C@H]1C[C@H]2[C@H](OC(=O)OCC)c1ccnc2ccc(OC)cc12`: the Potency entry in assay [1] and in assay [2] was “inactive” throughout.
For the compound `Cc1cc(C)cc(C(=O)OC2C[C@H]3CC[C@@H](C2)N3C)c1` (some centres not stated), in assay [2], the Potency was 5.31 µM (active). Further, the Potency result in assay [8] is “inactive”.
Regarding `C=CCC1([C@@H](C)CCC)C(=O)NC(=O)NC1=O`, the Potency result in assay [7], in assay [1] and in assay [8] was “inactive” throughout.
On to `CN[C@]1(c2ccccc2Cl)CCCCC1=O`, for which the Potency entry in assay [7], in assay [1], in assay [2] and in assay [8] was “inactive” in each case.
On to `C[C@]12CCC(=O)C[C@@H]1CC[C@@H]1[C@@H]2CC[C@@]2(C)[C@H]1CC[C@]2(C)O`, for which the Potency in assay [1] was 8.49 µM (active). For the same compound, the Potency result in assay [2] is “inactive”.
Take `C=CCC1(C(C)CCC)C(=O)N=C(S)NC1=O` (configuration not stated): the Potency result in assay [7], in assay [1], in assay [2], in assay [4], in assay [5] and in assay [6] was “inactive” in each case.
Consider `c1ccc(C2(N3CCCC3)CCCCC2)cc1`, for which the Potency in assay [7] was 19.7 µM (active); in assay [2], 7.5 µM (active).
On to `O=C(NC(=O)c1c(F)cccc1F)Nc1ccc(Cl)c(Oc2ncc(C(F)(F)F)cc2Cl)c1`, for which, in assay [7], the Potency was 2.98 µM (active). Further, the Potency entry in assay [8] was “inactive”.
On to `O=c1ccc2cc(O[C@@H]3O[C@H](CO)[C@@H](O)[C@H](O)[C@H]3O)c(O)cc2o1`, for which the Potency result in assay [2], in assay [5] and in assay [6] was “inactive” in each case. Besides, in assay [4], the Potency was 9.1 µM (active).
As to `CCC1(c2ccccc2)C(=O)NC(=O)N(C)C1=O` (configuration not stated), the Potency entry in assay [1] and in assay [2] was “inactive” throughout.
`Cc1nnc2n1-c1ccc(Cl)cc1C(c1ccccc1Cl)=NC2`: the Potency result in assay [7] and in assay [2] was “inactive” throughout.
For the compound `N#CC(C#N)=Cc1cc(O)c(O)c(O)c1`, the figures for the Potency in assay [7] and in assay [2] were 5.96 µM (active) and 21.1 µM (active), respectively. Moreover, the Potency entry in assay [5] and in assay [6] was “inactive” each time.
`C/C=C(\CC)C(=O)NC(N)=O`: the Potency result in assay [7], in assay [1], in assay [2] and in assay [8] was “inactive” throughout.
Regarding `O=C1Nc2ccc(Cl)cc2C(c2ccccc2Cl)=NC1O` (configuration not stated), the Potency result in assay [1], in assay [2], in assay [3], in assay [4], in assay [5] and in assay [8] was “inactive” throughout.
For the compound `CCC1C(C)=NN=C(c2ccc(OC)c(OC)c2)c2cc(OC)c(OC)cc21` (configuration not stated), the Potency result in assay [2] was “inactive”.
Regarding `CC[C@H]1[C@@H]2C[C@H]3[C@@H]4N(C)c5ccccc5[C@]45C[C@@H](C2[C@H]5O)N3[C@@H]1O` (some centres not stated), the Potency result in assay [1], in assay [2] and in assay [8] was “inactive” throughout.
Regarding `Oc1ccc2c3c1O[C@H]1[C@@H](O)C=C[C@H]4[C@H](C2)NCC[C@@]341`, the Potency result in assay [2] is “inactive”.
Take `O=C1CN=C(c2ccccc2)c2cc(Cl)ccc2N1`: the Potency result in assay [7] and in assay [8] was “inactive” throughout. In addition, in assay [1], the Potency is 23.9 µM (active).
Take `CCC/C=C/C=C/C(=O)O[C@H]1/C(=C/C(=O)OC)C[C@H]2C[C@H]([C@@H](C)O)OC(=O)C[C@H](O)C[C@@H]3C[C@H](OC(C)=O)C(C)(C)[C@](O)(C[C@@H]4C/C(=C/C(=O)OC)C[C@H](/C=C/C(C)(C)[C@]1(O)O2)O4)O3`: the figures for the Potency in assay [7] and in assay [2] were 0.0038 µM (active) and 0.0042 µM (active), respectively. The Potency result in assay [1] and in assay [8] was “inactive” throughout.
For `CNC(C)Cc1ccccc1` (configuration not stated), the Potency result in assay [7] and in assay [2] was “inactive” throughout.
With `CC(N)Cc1ccc2c(c1)OCO2` (configuration not stated), in assay [7], the Potency entry is “inactive”.
Turning to `O=C1C=C2C=C[C@@H]3C[C@@]2(O1)[C@H]1CCCCN31`, the Potency in assay [1] was 4.25 µM (active); in assay [2], 5.96 µM (active).
As to `C[C@@H](Cc1ccccc1)NCCC(c1ccccc1)c1ccccc1`, the Potency in assay [2] is 7.17 µM (active). For the same compound, in assay [8], the Potency entry was “inactive”.
For the compound `CCN1C[C@]2(COC)[C@H](O)C[C@H](OC)[C@@]34[C@@H]5C[C@@]6(O)[C@H](OC(=O)c7ccccc7)[C@@H]5[C@@](OC(C)=O)([C@@H]([C@H](OC)[C@H]23)[C@@H]14)[C@@H](O)[C@@H]6OC`, the Potency result in assay [7], in assay [2] and in assay [8] was “inactive” throughout.
